Screen size: about 340,000 compounds; about 6,900 (2%) were called active. No stated cut-off is given here; in the data, active means inhibition above about 30%; inactive means below that, where a call was filed. What follows is part of a selection rich in actives, with near analogues and random picks from the rest.
The molecules below were run against D(2) dopamine receptor (Homo sapiens) (UniProt P14416) (assay: HTS Assay for Allosteric Antagonists of the Human D2 Dopamine Receptor: Primary Screen for Antagonists). Conditions: HEK293 TREx D2 cells, calcium flux, dopamine EC80; at 10 µM; stronger effect = higher value.
D(2) dopamine receptor (Homo sapiens), sequence (P14416 whole entry, looked up): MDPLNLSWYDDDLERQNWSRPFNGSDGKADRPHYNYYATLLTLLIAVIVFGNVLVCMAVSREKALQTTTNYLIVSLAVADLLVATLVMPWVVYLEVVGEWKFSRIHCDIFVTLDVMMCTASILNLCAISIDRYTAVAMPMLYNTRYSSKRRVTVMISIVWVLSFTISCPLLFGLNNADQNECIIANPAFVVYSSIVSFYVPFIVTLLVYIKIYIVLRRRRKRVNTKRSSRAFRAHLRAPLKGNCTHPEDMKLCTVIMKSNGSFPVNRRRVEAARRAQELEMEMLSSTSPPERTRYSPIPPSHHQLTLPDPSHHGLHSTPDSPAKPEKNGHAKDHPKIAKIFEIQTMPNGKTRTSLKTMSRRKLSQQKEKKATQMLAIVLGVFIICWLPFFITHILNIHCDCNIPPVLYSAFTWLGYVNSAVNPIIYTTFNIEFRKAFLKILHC
From the text: NIH Chemical Genomics Center [NCGC] NIH Molecular Libraries Probe Centers Network [MLPCN] MLPCN Grant: NS064831-01 Assay Submitter (PI): David Sibley Dopamine receptors (DARs) are involved in the etiology and/or therapy of a number of neuropsychiatric and endocrine disorders. For instance, all receptor-based antiparkinsonian drugs work via stimulating the D2 DAR subtype whereas all FDA-approved antipsychotic agents are antagonists of this receptor. […] There are three different types of allosteric modulators that we are seeking, two of which will stimulate or augment receptor signaling, allosteric agonists and potentiators, while the third, allosteric antagonists, will attenuate receptor signaling. The present primary screening assay measures compound antagonism after an EC80 addition of dopamine by tracking calcium flux in a […], inducible Hek293 Trex D2 cell line.
Freshly passaged cells are plated in 1536 well black, clear bottom plates at a density of 4000 cells/well in 3 ul of complete media containing 1x tetracycline inducer. After an overnight incubation at 30 C in 5% CO2, cells are loaded with 2 ul of the no wash Calcium Assay Kit (ABD Bioquest) and incubated at room temperature for 30 to 90 minutes. Agonist read: A 10 cycle (1 second/cycle) baseline measurement is taken and then the FDSS online 1536 pintool delivers 23 nl of compound library (as well as dopamine controls) to the plate. The plate is measured for kinetically at 1 cycle/sec for 180 seconds. Following the 180 second read, 1 ul of an EC80 (negative modulation assay) is delivered by an onboard pipette head. Measurements are taken kinetically for an additional 180 seconds.
Further: 0% is about no effect.

inhibition, inactive:
c1ccc2c(c1)OCC(CNc1ncnc3nc[nH]c13)O2 (centres undefined) -3.03%, COc1ccc(Nc2cc(Cl)ccc2C(=O)O)cn1 9.54%, C=CCSc1ccc(S(=O)(=O)N2CCN(C)CC2)cn1 6.94%, O=C(CN1CCN(S(=O)(=O)c2cccc(Cl)c2)CC1)N1CCCCC1 14%, Cc1ccc(S(=O)(=O)N(C)CC(=O)NCC(c2ccc(F)cc2)N2CCOCC2)cc1 (centres undefined) 12.3%, O=C(CN1C(=O)c2cccnc2Oc2ccc(Cl)cc21)NCCc1ccccc1 10.8%, COc1cccc(CNC(=O)COC(=O)CN2C(=O)NC3(CCCCC3C)C2=O)c1 (centres undefined) 4.18%, O=C(CN1CCCCCC1)Nc1ccc(S(=O)(=O)N2CCCCC2)cc1 -6.5%, Cc1nc(SCC(=O)NC2CCCCC2C)c(C#N)c(C)c1C (centres undefined) -2.83%, CCOc1ccc(C(C)NC(=O)CN2C(=O)NC3(CCCCC3)C2=O)cc1OCC (centres undefined) -2.35%, Cc1ccc(NC(=S)NC(=O)/C=C/c2ccc(Cl)cc2)cc1 -2.32%, CCN1CCN(C(c2cccnc2)c2cc(Cl)c3cccnc3c2O)CC1 (centres undefined) 2.31%, Cc1cc(F)ccc1NC(=S)NCCc1ccccc1 -0.203%, CCCCn1c(N)c(N(CCOC)C(=O)c2cccc(OCc3ccccc3)c2)c(=O)[nH]c1=O -3.21%, COc1ccccc1C(=O)NCC(=O)OCC(=O)Nc1nnc(-c2ccccc2)o1 1.12%, CCOC(=O)COc1ccc([N+](=O)[O-])cc1 5.2%, CCCC(=O)OCC(=O)Nc1cc(Cl)ccc1[N+](=O)[O-] -3.56%, CC(NC(=O)c1cc(-c2ccccc2)on1)c1ccccc1 (centres undefined) 11.6%, O=C(NC1CCCCC1)c1ccc(-c2ccc(Cl)cc2)o1 17.9%

inhibition, active:
CS(=O)(=O)N(CC(=O)N1CCCC1)Cc1ccccc1 47.1%, COc1ccc(NC(=O)CN(C)C(=O)c2cc(C3CC3)nn2-c2ccccc2)cc1 39.5%, CC1CCCCC1NC(=O)CO/N=C/c1ccc(OC(F)F)cc1 (centres undefined) 34.1%, COc1ccccc1CC(=O)Nc1ccc(S(=O)(=O)N2CCCC2)cc1 39.2%, COc1ccc(NC(=O)c2sccc2SCC#N)cc1 31.6%

Source: PubChem BioAssay AID485344 (National Center for Advancing Translational Sciences (NCATS), 2010)
